Source: PubChem BioAssay AID492963 (The Scripps Research Institute Molecular Screening Center, 2010)
Hit rate of the full screen: of about 1,100 compounds, about 420 (38%) were called active. Only a sample is shown. Unmarked numbers belong to inactive results. Cut-off read from the data, not from the text of the source: active = inhibition above about 29%; inactive = the rest.

What follows are molecules tested against Orexin/Hypocretin receptor type 1 (Homo sapiens) (UniProt O43613) (assay: HCRTR1 blockers, calcium flux retest – fluorescence, CHO/OX1R cells, Fluo-8 calcium, orexin A, confirmation (AID 492963;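 note: 0% = agonist challenge alone and 100% = reference antagonist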)). Conditions: orexin A calcium Fluo-8 fluorescence, at 5 µM, hits give high values.
Sequence of Orexin/Hypocretin receptor type 1 (Homo sapiens) (O43613 whole entry, looked up): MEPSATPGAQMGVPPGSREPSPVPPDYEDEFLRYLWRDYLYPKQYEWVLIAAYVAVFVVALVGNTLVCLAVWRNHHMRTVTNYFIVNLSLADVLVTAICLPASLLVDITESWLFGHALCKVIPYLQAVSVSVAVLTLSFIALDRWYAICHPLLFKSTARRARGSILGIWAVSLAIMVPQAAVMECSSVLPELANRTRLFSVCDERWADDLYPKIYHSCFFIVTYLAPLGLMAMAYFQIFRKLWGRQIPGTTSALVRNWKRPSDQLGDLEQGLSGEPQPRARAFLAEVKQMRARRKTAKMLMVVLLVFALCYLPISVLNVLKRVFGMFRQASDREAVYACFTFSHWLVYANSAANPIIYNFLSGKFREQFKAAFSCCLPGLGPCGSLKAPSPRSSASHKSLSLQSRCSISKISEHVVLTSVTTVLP

Row | SMILES | inhibition
1 | COc1cc2ccccc2cc1C(=O)Nc1ccc(N2CCOCC2)cc1 | -1.28%
2 | COc1cccc(/C=N/NC(=O)c2[nH]nc3c2CCc2ccccc2-3)c1O | 20.3%
3 | N#C/C(=C1\CCCN1)c1nc(-c2ccccc2)cs1 | 40% (active)
4 | CCCCCCCC(=O)NC(Nc1ccccc1OC)C(Cl)(Cl)Cl (stereo not given) | -23.5%
5 | N#Cc1nc(-c2cccc3ccccc23)oc1N | 40.6% (active)
6 | O=C(N/N=C/c1sc(N2CCCCC2)nc1-c1cccs1)c1cccnc1 | 48.1% (active)
7 | CCOC(=O)N1CCN(C(=O)c2ccc(S(=O)(=O)Nc3cccc(C(F)(F)F)c3)cc2)CC1 | 15.2%
8 | Nc1nc(COC(=O)CCC(=O)c2ccc(Cl)cc2)nc(Nc2ccccc2)n1 | 19.1%
9 | Cc1cc(N2CCCC2=O)cc(C)c1S(N)(=O)=O | 1.01%
10 | COc1ccc(/C=C/C(=O)c2ccc(NS(=O)(=O)c3ccc(C)cc3)cc2)cc1O | 42.2% (active)
11 | Cc1ccc(NC(=O)COc2ccc(-n3ccnc3)cc2)cc1Cl | 22.1%
12 | Cc1cc(C(=O)NC2CCCc3c2cnn3-c2cccc(C)c2C)c(C)o1 (stereo not given) | 27.6%
13 | O=C1C=C(c2ccc(Cl)cc2)C(=O)N1Nc1ccccc1 | 57% (active)
14 | N#C/C(=C/c1ccc(N2CCCCC2)o1)C(=O)NCCc1c[nH]c2ccccc12 | 48.7% (active)
15 | COC(=O)c1sccc1NC(=O)CSc1ccccc1NS(=O)(=O)c1cc(Cl)ccc1Cl | 21.5%
16 | COc1cc(CN2CC(C)CC(C)C2)cc([N+](=O)[O-])c1O (stereo not given) | -4.4%
17 | COc1cccc(/C=N/Nc2cc(C)nc(-c3ccccc3O)n2)c1O | 69.7% (active)
18 | COc1ccccc1CNC(=O)C1CCCN(S(=O)(=O)c2cccc3cccnc23)C1 (stereo not given) | -1.33%
19 | CCOC(=O)c1c(-c2ccc(C)cc2C)csc1NC(=O)CSc1nnnn1C | -17.1%
20 | CC(C)(C)NC(=O)CN(C(=O)c1csnn1)c1ccccc1-c1ccccc1 | 18.8%
21 | CCC(=O)N(C)C(c1ccccc1Cl)c1nnnn1-c1c(C)cccc1C (stereo not given) | 21.7%
22 | CCc1ccccc1OCC(=O)Nc1ccc(C)c(S(=O)(=O)N2CCCCCC2)c1 | 5.4%
23 | CCn1c(SCC(=O)c2ccc3ccccc3c2)nnc1-c1cccs1 | 29.5% (active)
24 | C/C(N)=C(/C#N)C(=O)COC(=O)c1cc(-c2ccc(C)cc2)nc2ccccc12 | -4.02%
25 | S=C(NCc1ccc(Cl)cc1)NC12CC3CC(CC(C3)C1)C2 | 10.8%
